Screens deposited in PubChem by National Center for Advancing Translational Sciences (NCATS).
IMPase inh – membrane-permeable compound that blocks inositol monophosphatase; P97697; CHO-M1 cells, IP1 accumulation, HTRF TR-FRET ratio; inhibition (IP1 accumulation), % at 46.1 µM; 120,000 tested, under 10 active; AID 901; active means well fitted curve in the direction sought with a large enough effect in the signal ratio, not every such curve was filed as active; inconclusive means small, poorly fitted or top-dose-only effect, or a change in a side signal; inactive means no such curve, though single readings can be large or run the other way; the % refers to the signal ratio;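 further: cells stimulated with carbachol in lithium chloride buffer; plate controls were DMSO basal wells for no effect and reference inhibitor wells for full effect; higher means more IMPase inhibition seen as more IP1 and lower FRET ratio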
Target sequence (P97697 whole entry, looked up): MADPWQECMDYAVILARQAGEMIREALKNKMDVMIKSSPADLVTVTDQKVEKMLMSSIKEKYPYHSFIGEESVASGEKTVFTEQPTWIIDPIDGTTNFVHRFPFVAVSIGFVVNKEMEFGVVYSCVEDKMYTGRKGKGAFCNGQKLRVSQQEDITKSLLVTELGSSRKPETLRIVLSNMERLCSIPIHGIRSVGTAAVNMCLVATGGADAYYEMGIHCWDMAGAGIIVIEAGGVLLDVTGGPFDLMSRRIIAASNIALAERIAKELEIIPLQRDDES
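The IP-One HTRF competitive assay in carbachol-stimulated CHO-M1 cells quantifies cellular IP1. Compounds spanned up to 46 uM final, and activity is expressed as AC50 from concentration-response fits of the ratio and donor data.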
ALDH1A1 inh – blocks purified human ALDH1A1 activity; P00352; Purified ALDH1A1, NADH fluorescence, propionaldehyde substrate; Potency, µM (highest dose often 75.3 µM), without a hit: top-dose activity, negative = inhibition, actives largely listed as inhibitors; hit rate 7.3% among 220,000; AID 1030;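 further: potency means the concentration at half of the fitted maximal effect; plate controls were no enzyme wells and a reference inhibitor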
HPGD block – blocks human HPGD enzyme activity; P15428; purified HPGD, NADH fluorescence kinetic, PGE2 substrate; Potency, µM, for inactives: top-dose activity change, negative = inhibition, hits mostly inhibitors; hit rate 4.3% among 150,000; further: potency means the concentration at half of the fitted maximal effect
Target sequence (P15428 whole entry, looked up): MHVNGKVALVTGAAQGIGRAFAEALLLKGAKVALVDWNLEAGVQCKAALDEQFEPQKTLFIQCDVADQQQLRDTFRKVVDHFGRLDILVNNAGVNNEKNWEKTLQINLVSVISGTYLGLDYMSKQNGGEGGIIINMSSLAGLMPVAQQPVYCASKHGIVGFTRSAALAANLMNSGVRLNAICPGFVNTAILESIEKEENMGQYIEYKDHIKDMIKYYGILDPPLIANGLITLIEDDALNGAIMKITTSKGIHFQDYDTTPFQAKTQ
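NADH formation kinetics: reaction with 30 uM PGE2 and 1 mM NAD+ (final), 20 nM enzyme, Tris-HCl pH 8 with Tween 20, after 15 min compound preincubation at room temperature. Fluorescence change, last versus first of five reads.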
Active calls of the source: *; ? = inconclusive; / = not tested or not shown; ! = not active in a repeat; [ ] = remark or other dose. Sampled rows, rich in hits. Any-hit rate of the full collection: about 9%. Unless noted, the call rests on the fitted dose curve; in most records, active means well fitted inhibition curve with a large enough effect (not every such curve was filed as active); inconclusive means small, poorly fitted or top-dose-only effect, or another doubt; inactive means no such curve, though single readings can be large or run the other way. Unless noted, on the % scale 0 is the no-effect control and ±100 the full control effect.

SMILES	IMPase inh	ALDH1A1 inh	HPGD block
CCC[N+](CC#Cc1ccccc1)(CCC)CC(=O)c1ccc(Cl)cc1	/	-7%	-6%
CCSc1nnc(-c2cnn(-c3ccccc3)c2-n2cccc2)n1C	-1	?	?
CCN(CC)S(=O)(=O)c1ccc(C(=O)Nc2ccc3c(c2)OCCO3)cc1	3	13µM*	-10%
COc1ccc(NC(=O)N(CCC(C)C)C(C)c2ccccn2)c(OC)c1 (stereo unspecified)	5	14µM*	-17%
O=C1NC(=O)C(Nc2cccc3ccccc23)S1 (stereo unspecified)	7	-6%	?
O=C(O)CCC(=O)Nc1ccc(C(=O)OC2CCCCC2)cc1	0	-12%	-24%
O=C(Nc1ccc2c(c1)C(=O)N(c1ccccc1)C2=O)C1CCCO1 (stereo unspecified)	7	14µM*	-10%
O=C(C1CCCCC1)N(Cc1nc2sc3c(c2c(=O)[nH]1)CCCC3)Cc1cccs1	7	?	?
Cc1cc(C)c(S(=O)(=O)Nc2ccc(C(=O)O)c(O)c2)cc1C	/	?	-8%
O=C1c2ccccc2-c2ccc(C(=O)N3CCOCC3)cc21	7	-4%	11µM*
COc1ccc(-c2cc(C(F)(F)F)c(C#N)c(SCC(=O)Nc3ccc(F)cc3)n2)cc1	7	/	/
COc1ccc(Cl)cc1NC(=O)C(C)N(C)Cc1cccc(Cl)c1Cl (stereo unspecified)	1	-4%	/
O=c1cc(-c2ccc(O)cc2)oc2ccccc12	/	-5%	/
COc1ccc(C(=O)CSc2nnc(CN3CCCCC3)n2-c2ccc(Cl)cc2)cc1OC	/	0%	-2%
O=C(CSc1nnc(CNC(=O)c2c(F)cccc2Cl)o1)Nc1cccc(F)c1	4	/	/
CC(C(=O)O)C1SC(=O)NC1=O (stereo unspecified)	-3	7%	-11%
Cc1cccc(N(C(=O)c2nsc(Cl)c2Cl)C(C(=O)NC2CCCC2)c2ccc(O)cc2)c1 (stereo unspecified)	/	5%	-4%
O=C(NCc1cccnc1)c1ccc(N2CCOCC2)c([N+](=O)[O-])c1	/	3%	/
COC(=O)c1ccc2c(=O)n(CC3CCCO3)c(SCC(=O)Nc3ccccc3OC)nc2c1 (stereo unspecified)	5	14µM*	-12%
CCSC1=C(C#N)C(c2ccccc2Cl)CC(=O)N1 (stereo unspecified)	-1	?	-8%
Cc1ccc(SCC2=NN(c3nc(C)cc(C)n3)C(=O)C2)cc1	/	-2%	/
CC1(C)CC(=O)C2=C(C1)OC(N)=C(C#N)C2c1cccs1 (stereo unspecified)	/	22µM*	/
Cc1cc(F)ccc1S(=O)(=O)Nc1ccc2oc3c(c2c1)CC(C)CC3 (stereo unspecified)	13	/	/
COc1ccc(C(=O)N/N=C2/SCC(=O)N2Cc2ccc3c(c2)OCO3)cc1OC	-7	20µM*	-12%
CCCOc1ccc(/C=N/Nc2ccccc2[N+](=O)[O-])c(OCCC)c1	-13	0%	-12%
SMILES	IMPase inh	ALDH1A1 inh	HPGD block
Cc1ccc(CN2CCN(/N=C/c3ccc(Cl)c([N+](=O)[O-])c3)CC2)cc1	/	-5%	/
CCOC(=O)N1CCC(NC(=O)c2sc3nc4n(c(=O)c3c2C)CCCC4)CC1	?	-3%	1%
CC(C)CC(NC(=O)COc1ccccc1)C(=O)O (stereo unspecified)	3	-2%	-4%
C[C@H]1Cc2c(-c3ccccc3)nc3c(c2CO1)CN(C(=O)C1CCCCC1)CC3	/	-1%[13.5 µM]	-4%
CCOC(=O)C1CCN(C(=O)CSc2ccc(Br)cc2)CC1	/	32µM*	/
Cc1sc(NC(=O)C2CCCCC2C(=O)O)c(C(N)=O)c1-c1ccc(C(C)(C)C)cc1 (stereo unspecified)	-8	?	-17%
Cc1cccc(C)c1NC(=O)CN(Cc1ccc(Br)cc1)S(=O)(=O)c1ccccc1	1	/	/
O=C1c2ccccc2C(=O)N1CC1CCCO1 (stereo unspecified)	-8	-10%	-4%
O=C1CN(C(=O)c2ccc(Br)o2)C(c2ccc(F)cc2)c2cc(Cl)ccc2N1 (stereo unspecified)	4	22µM*	-20%
Cc1cccc(N2C(=O)CC(N3CCN(Cc4ccc(Cl)cc4)CC3)C2=O)c1 (stereo unspecified)	-1	?	-5%
O=C(c1cc2sccc2n1Cc1ccccc1)N1CCCc2ccccc21	16	-11%	-11%
O=C(c1cnccn1)N1CCC2(CC1)CN(Cc1nccs1)C2	/	5%	-8%
CCCCNC(=S)Nc1cc([N+](=O)[O-])ccc1C	/	0%	14µM*
CC(=O)c1cccc(CN2CCN(Cc3ccc(C)cc3)C(CCO)C2)c1 (stereo unspecified)	/	9%	/
O=C(/C=C/c1ccccc1Cl)NCCc1ccccc1	?	-7%	16µM*
COc1ccc(-n2c(=S)[nH]c3cc(C(=O)Nc4ccccc4OC)ccc3c2=O)cc1	?	16µM*	-13%
O=C(NCC1CCCO1)C1CCCN1C(=O)Nc1ccc(Cl)cc1 (stereo unspecified)	/	5%	/
Cc1ccc(N(C(=O)CCl)C(C(=O)NC2CCCCC2)c2cccnc2)cc1C (stereo unspecified)	/	9%	-10%
CCSc1nnc(NC(=O)C2Cc3ccccc3CN2C(=O)c2ccco2)s1 (stereo unspecified)	2	?	-10%
Nc1ccccc1CCCC(=O)O	/	9%[13.5 µM]	-6%
Cc1cc(C)n2nc(C(=O)OCC(=O)c3c[nH]c4ccccc34)nc2n1	/	8%	/
COc1ccc(NC(=O)C(=S)NC2CCCCC2)cc1	/	-2%	/
CC(Oc1ccccc1)C(=O)NC1C(=O)N2C(C(=O)O)C(C)(C)S[C@@H]12 (stereo partly specified)	/	-4%	-13%
O=C(NC(=S)Nc1ccc2c(c1)OCO2)c1ccc(Cl)cc1	/	14µM*	-15%
O=c1cc(-c2ccc(O)cc2)oc2cc(O)cc(O)c12	?	1.8µM*!	32µM*!
SMILES	IMPase inh	ALDH1A1 inh	HPGD block
CC(=O)c1cc(NC(=O)c2ccc(C)cc2)c(=O)oc1C	/	22µM*	/
O=C1CN(C(=O)C2CCCC2)CCN1	/	2%	0%
CCC(=O)Nc1ccc(/C(C)=N\NS(=O)(=O)c2ccc(C)cc2)cc1	13	?	-13%
CCOC(=O)Cc1nnc(NC(=O)C2CCCCC2)s1	/	-9%	/
CN(C)c1ccc(/C=N/NC(=O)c2sccc2-n2cccc2)cc1	/	20µM*	/
Nc1ccc2c(c1)C(=O)c1ccccc1C2=O	/	?	-8%
CCSC(SCC)[C@H](O)[C@@H](O)[C@H](O)[C@H](O)CO	/	3%	-6%
COc1cc(NS(=O)(=O)c2ccc(N/C=C(\C#N)c3nc4cc(Cl)ccc4o3)cc2)nc(OC)n1	7	9%	28µM*
CCOC(=O)CN1C(=O)C(O)(CC(=O)c2ccc3c(c2)CCCC3)c2ccccc21 (stereo unspecified)	-12	10µM*	-4%
Cn1c(NCc2ccco2)nc2c1c(=O)n(Cc1ccc(Cl)c(Cl)c1)c(=O)n2C	-2	?	?
O=C(CSc1nnc(-c2cccnc2)s1)Nc1ccc(C(=O)O)cc1	4	?	-22%
